# Measured values as given in the supplement of paper PMC3545927.
# The other results are listed elsewhere or left out. How many sequences the whole screen found active is unknown.
# B1: HC821 (peptide)
# chain: CATDATSILGAGNASASA
# B2: FS-3253 (peptide)
# chain: CARHKKSKFTAGNASASA
# B3: HC1354 (peptide)
# chain: CASMPPLEGEAGNASASA
# B4: NG6 (peptide)
# chain: CAGAAKAAAGAGNASASA
# B5: HC117 (peptide)
# chain: CAVVCCYMSYAGNASASA
# B6: HC881 (peptide)
# chain: CAMTGYTGDFAGNASASA
# B7: FS-2115 (peptide)
# chain: CAVTKRSLSPAGNASASA
# B8: FS-1401 (peptide)
# chain: CARPARFLRHAGNASASA
# B9: FS-2574 (peptide)
# chain: CARLRRGGDPAGNASASA
# B10: FS-2983 (peptide)
# chain: CARLARGEDEAGNASASA
# B11: FS-2051 (peptide)
# chain: CARPARFLDSAGNASASA
# B12: FS-1744 (peptide)
# chain: CARLRRGQCPAGNASASA
# B13: FS-3144 (peptide)
# chain: CAVTKRDVLDAGNASASA
# B14: FS-1745 (peptide)
# chain: CARLRRSLKPAGNASASA
# B15: HC489 (peptide)
# chain: CARDRSELSPAGNASASA
# B16: FS-2984 (peptide)
# chain: CARLARNVKEAGNASASA
# Biological target: furin, P09958
# Sequence (P09958 whole entry): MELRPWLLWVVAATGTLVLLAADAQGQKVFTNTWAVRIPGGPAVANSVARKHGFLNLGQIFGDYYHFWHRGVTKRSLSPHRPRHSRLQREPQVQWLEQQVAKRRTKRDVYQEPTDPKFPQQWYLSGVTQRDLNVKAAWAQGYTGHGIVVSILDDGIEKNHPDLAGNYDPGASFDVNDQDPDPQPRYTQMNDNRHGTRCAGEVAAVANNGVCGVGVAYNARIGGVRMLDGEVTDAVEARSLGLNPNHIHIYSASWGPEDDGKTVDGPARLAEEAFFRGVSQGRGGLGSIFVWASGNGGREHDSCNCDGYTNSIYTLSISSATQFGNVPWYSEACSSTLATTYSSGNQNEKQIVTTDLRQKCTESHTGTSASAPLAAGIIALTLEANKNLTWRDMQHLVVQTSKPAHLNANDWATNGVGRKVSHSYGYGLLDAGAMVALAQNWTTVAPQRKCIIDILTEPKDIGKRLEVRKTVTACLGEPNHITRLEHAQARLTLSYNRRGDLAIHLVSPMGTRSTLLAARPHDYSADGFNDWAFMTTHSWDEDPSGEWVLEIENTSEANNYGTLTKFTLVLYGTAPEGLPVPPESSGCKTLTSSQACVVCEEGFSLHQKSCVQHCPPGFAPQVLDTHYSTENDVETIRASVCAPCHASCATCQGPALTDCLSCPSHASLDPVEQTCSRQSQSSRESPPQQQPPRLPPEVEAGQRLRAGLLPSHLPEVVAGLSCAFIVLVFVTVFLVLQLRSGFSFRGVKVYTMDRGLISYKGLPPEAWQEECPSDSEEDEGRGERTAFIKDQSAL
# Assay: furin cleavage Z-score vs untreated control; higher = more cleavage, active = 3.5 or more, inactive = 1 or less, 8 variable residues between constant flanks
# Summary of the method: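 In 50 mM HEPES pH 7.5 with CaCl2 and NaCl, purified furin was incubated with bead-anchored 8-mer peptide–cDNA fusions at 1:10 enzyme:substrate in 0.01 ml. Incubation times were 7.5, 15 and 30 min. DNA set free by cleavage was adapter-tagged by PCR and sequenced, with read counts taken as abundance. Log counts relative to furin-free reactions, after lowess adjustment and median absolute deviation scaling, form the cleavage Z-score.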
Sequence,furin cleavage Z-score (7.5 min),furin cleavage Z-score (15 min),furin cleavage Z-score (30 min)
B1,0.234 (inactive),-0.686 (inactive),-0.354 (inactive)
B2,-0.584 (inactive),-0.415 (inactive),-1.12 (inactive)
B3,0.264 (inactive),-0.391 (inactive),-0.745 (inactive)
B4,-1.87 (inactive),-1.89 (inactive),-1.77 (inactive)
B5,-0.228 (inactive),0.612 (inactive),-0.215 (inactive)
B6,0.318 (inactive),1.08,-0.18 (inactive)
B7,1.18,3.3,4.48 (active)
B8,7.22 (active),9.82 (active),7.94 (active)
B9,-0.102 (inactive),1.44,0.372 (inactive)
B10,-0.38 (inactive),-0.666 (inactive),-0.468 (inactive)
B11,0.467 (inactive),1.13,1.17
B12,-0.204 (inactive),1.25,-0.396 (inactive)
B13,-0.767 (inactive),-0.792 (inactive),0.507 (inactive)
B14,6.9 (active),7.63 (active),9.8 (active)
B15,-0.384 (inactive),0.819 (inactive),-0.778 (inactive)
B16,4.24 (active),6.29 (active),5.68 (active)
